Drawing on the supplement of paper PMC6555819, this text covers PBM binding z-score for 40 sequences.

The assay relates to VDR:RXRa (NR concentration 270 nM, RXRa partner concentration 90 nM). Description: PBM binding z-score (relative to random genomic background probes); higher = stronger binding; sequences stand for … in GC…GCGATTGACAGCGTAGAATGAAGG
How it is done:
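Protein-binding microarray (Agilent 4x180K custom design, double-stranded 60-nt probes: 5' GC cap, 34-nt variable region, 24-nt constant primer region; full probe sequence given). Purified or IVT nuclear receptor:RXRα heterodimers (3:1 NR:RXRα, mostly 270:90 nM) or homodimers were incubated for 1 h in PBS with 2% milk and no ligand, then detected with Alexa488 antibodies. Fluorescence from o1-orientation probes (~5 replicates averaged) was converted to z-scores against 500 random hg19 background probes. Variable regions are seed direct-repeat (DR0–DR5) sites, all their single-nucleotide variants and half-site ablations.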
For the sequence CGAACTAGTTCATTGACAGGACAGTGAATAGTAA, the PBM binding z-score amounted to 1.26.

Consider GCTGCTAGGTCAGGTTCGTCAGCTAACGGGTACG, for which the PBM binding z-score amounted to 1.44. As for CGCCAAAGTTCAACTAAGGTAACGTAAAGCACGC, the PBM binding z-score came out at 4.9.

For the sequence TCTGCTAGGTCAGTTGGTCTGCTAACGAGCTGCC, the PBM binding z-score was 0.0911. Then CCTATTAGTTGACCATGAGGGCAACCGAAGCTCG, with 1.02; and ACTTTTAGTTGACTTAGGGCAACCGATACGACGC, with 0.839. The same measure for CCGACTGGGGCAAAGGTGACCATACTCAGTACGA: 0.389. For ATCTCTAGGTAACCAAGTTCACTGAATGCCGAAC, the PBM binding z-score worked out at 5.34. The sequence CCTACTGGGCCATGAGGTCATTGATATCAACGTT displayed a PBM binding z-score of 4.43. Consider ATCTCTAGGTAAAGATAGTTCCGTGAATGCAAAT, for which the PBM binding z-score was -0.0941.

As to AGAACGAGGGCAATGAGTTGCTAGCACGGGTGGC, the PBM binding z-score is 3.91. In turn, CCTACTGGGCCAAAAAGGTCAGTGATGCCGATAA displayed a PBM binding z-score of 2.91. Regarding TAGCCTAGGTCAGATCGGCCCAGTATACGCTATA, the PBM binding z-score worked out at 0.134. In turn, CGTCCAAGGTCAGCAGTTCAGTGAAAGCGACGTG showed a PBM binding z-score of 3.56. With TAGCCTAGGTCACTCAGGGGCCAGTATAGAAAGC, the PBM binding z-score worked out at 2.42.

Turning to TGTCAAAGTGCAAAGGTAACGTAAGTATCCACAC, the PBM binding z-score came out at 1.59. CCGAGTAGGTTATGGGGCCTTCAGGCAACGGTGA registered a PBM binding z-score of -0.408. CCTACTGGGCCAATCAGAGGTCATTGATCATATG returned a PBM binding z-score of 4.12. As to ATATGTAGGTTAGCTGGGGTCGTTCAGACTAGGC, the PBM binding z-score was 4.67.

The sequence ATCTCTAGGTAAGACGCAGTTCAGTGAAGAACGC registered a PBM binding z-score of 0.101.

Consider CGGCCAAGGTCAGAGAGGTCAGTGAATGCCGAGT, for which the PBM binding z-score is 7.41. Consider TCGAGTAGGTTATTCGGGGCATTCAGCCAACATA, for which the PBM binding z-score worked out at 4.03. ATATGTAGGGTAAGGGTCATTCAGGTTGGTTCGC had a PBM binding z-score of 5.59.

Sequence TCGAGTATGTTAGGGGCATTCAGAATGGCGTCGA displayed a PBM binding z-score of 0.88. Regarding ATACCAATGTGATCGTGAGGTCGTTGATACTAAC, the PBM binding z-score amounted to 1.62.

Consider TCAGACAGGTGAAGGTAATTCAGGTACGCAGTCG, for which the PBM binding z-score is 1.1. Then AGAATGAGGTTACCAAAGATCATGGAAACGCTTG, with 1.79; and AGAACGAGGGCAATGAGATGATAGCACGGGTGGC, with 0.474. Regarding CCTATTAGTTGACCATAATGGCAACCGAAGCTCG, the PBM binding z-score is 0.509. On to ACTAGCAGGCCAAGTTTGGCTCACTCAAACAAAG, for which the PBM binding z-score was -0.767. Then CCTAGCAGGCCAATCTGGGTCACTCCAGGCTTGA, with 0.284.

CCTACTGGGCCATCCGGTCATTGATATCAACGTT showed a PBM binding z-score of 0.0642. Then TAGCCTAGGTCATTCAGGGGCCATTATAGAAAGC, with 4.23; and CAAACTACGTCAAGAGGTCAAAGTCCGCTTCCCG, with 5.03. Take CCTTACGGGTCACGAAGTTATAGCACGACGAGCG: the PBM binding z-score was determined as 3.91. As for ACTATTAGTTGACGTAGGGCAACCGATACGACGC, the PBM binding z-score came out at 0.19. The same measure for CGTACTGGGCCAAGGTCATTGATCAGTCAAAGCA: 3.3; for AAACCAAGGTGATCGTGAGGTCGTTGATACTAAC: 3.21; for ATAACAAGGTGATCGTGAGGTCGTTGATACTAAC: 2.97.

In turn, CCTATTAGTTGACCATAAGGGCAAGCGAAGCTCG yielded a PBM binding z-score of 0.92.
